# Shown is part of a subset that was picked to be rich in hits.
# TbPYK inhibitor: qHTS of Trypanosoma Brucei Inhibitors. pyruvate kinase (Trypanosoma brucei), Q57TT1. TbPYK enzyme, Kinase-Glo Plus ATP luminescence, 45 min. Potency, µM (doses to about 76.8 µM), for inactives: top-dose activity, negative = inhibition, usual class: inhibitors. 410,000 tested, 0.12% active. AID 624173, 2012; note: potency is the fitted concentration of half-maximal effect; % is set by controls: 0 for no effect and ±100 for the full control effect; nearly all actives have a fitted effect of over 50% in size
#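 Luminescence from Kinase-Glo Plus, added after a 45-minute room-temperature reaction, served as the end-point read-out. The enzyme and substrate were preincubated with compound before ADP (130 uM final) initiated turnover. Concentration-effect curves came from normalized qHTS data.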
# Shiga inhibitor: A qHTS for Small Molecule Inhibitors of Shiga Toxin. 290,000 tested, 9.2% active. Vero cells, Shiga toxin protein synthesis inhibition reporter. AID 2315, 2010. inhibition, % at 38.7 µM; in the data active = inhibition mostly above about 28%, no sharp cut-off; inactive = mostly below about 43%; note: 0% is about no effect
# LmPK inh: qHTS Assay for Inhibitors of Leishmania Mexicana Pyruvate Kinase (LmPK) | purified LmPK, Kinase-Glo ATP luminescence, 1 h | Potency, µM (titrated, usually from 57.5 µM), inactives show at the top dose activity change, negative = inhibition, hits mostly inhibitors | 290,000 tested, 0.37% active | AID 1721, 2009; note: potency is the fitted concentration of half-maximal effect; % is set by controls: 0 for no effect and ±100 for the full control effect
#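 Purified LmPK (0.1 nM) with 0.5 mM PEP and 0.1 mM ADP in imidazole buffer pH 7.2 with MgCl2/KCl, 1 h at room temperature. ATP formed was read by luciferase luminescence and normalized to no-enzyme and uninhibited controls.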
# Cycloheximide cs: Cycloheximide Counterscreen for Small Molecule Inhibitors of Shiga Toxin; cell reporter, cycloheximide protein synthesis inhibition counterscreen; max response, %; AID 2314, 2010; 300,000 tested, 12% active; in the data active = max response mostly above about 13%, no sharp cut-off; inactive = mostly below about 14%; note: read at 38.3 µM for the half of the compounds with a filed dose; 0% is about no effect
# RE007 growth inh: qHTS Assay for Inhibitors of the HIV-1 protein Vpr; Potency, µM (top dose mostly 92.2 µM), inactives show top-dose activity change, negative = less growth, actives largely listed as inhibitors; AID 651644, 2012; S. pombe RE007 Vpr strain, BacTiter-Glo ATP luminescence, 24 h; 360,000 tested, 0.21% active; active = well fitted falling curve with a large enough effect; inconclusive = small, poorly fitted or top-dose-only effect; inactive = no such curve, though single readings can be large or run the other way; note: potency is the fitted concentration of half-maximal effect; % is set by controls: 0 for no effect and ±100 for the full control effect; nearly all actives have a fitted effect of over 50% in size
#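 Fission yeast RE007 carrying one integrated HIV-1 vpr copy, seeded at OD 0.01 in PMG+AL medium with 23 nL pinned compound. Grown 24 h at 30 degrees; viability read by BacTiter-Glo luminescence after 5 min.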
# FBPA Giardia inh: qHTS Assay for Inhibitors of Fructose-1,6-bisphosphate Aldolase from Giardia Lamblia; 290,000 tested, 0.71% active; Potency, µM (highest dose often 59.6 µM), for inactives: top-dose activity, negative = inhibition, most hits filed as inhibitors; A8B2U2; purified Giardia FBPA; note: potency is the fitted concentration of half-maximal effect; % is set by controls: 0 for no effect and ±100 for the full control effect; nearly all actives have a fitted effect of over 55% in size
# Target sequence (A8B2U2 whole entry, looked up): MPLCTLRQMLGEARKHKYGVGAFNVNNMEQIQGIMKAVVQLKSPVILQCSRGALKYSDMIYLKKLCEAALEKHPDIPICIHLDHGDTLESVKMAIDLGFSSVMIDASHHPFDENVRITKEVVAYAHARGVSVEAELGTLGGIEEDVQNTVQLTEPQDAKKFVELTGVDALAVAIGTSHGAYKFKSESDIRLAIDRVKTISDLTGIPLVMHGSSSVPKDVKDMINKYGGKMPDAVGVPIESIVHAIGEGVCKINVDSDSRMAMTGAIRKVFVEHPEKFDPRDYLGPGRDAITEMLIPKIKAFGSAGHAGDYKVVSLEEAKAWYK
#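 Giardia FBPA (40 nM reagent) was preincubated 10 min at RT with compound (up to 57.5 uM final), then substrate plus GAPDH/TPI/NAD/arsenate coupling system with diaphorase/resazurin was added; resorufin fluorescence (525/598 nm) was read after 20 min.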
# Active calls of the source: *; ? = inconclusive; . = no result given; + = active, no number. Unless noted, calls come from the whole dose curve; as a rule, active = well fitted curve in the direction sought with a large enough effect; inconclusive = small, poorly fitted or top-dose-only effect, or another doubt; inactive = no such curve, though single readings can be large; an effect the other way counts as inactive or inconclusive.
SMILES,TbPYK inhibitor,Shiga inhibitor,LmPK inh,Cycloheximide cs,RE007 growth inh,FBPA Giardia inh
O=C(O)c1ccc2nc(-c3ccccc3)c(-c3ccccc3)nc2c1,0%,65*,-2%,56*,-10%,22%
c1csc(-c2noc(CN3CCN4CCCC4C3)n2)c1 (centres undefined),-11%,47*,2%,21*,-15%,0%
C/C(CC(=O)NCc1ccccc1Cl)=N/NC(=O)c1ccccn1,-3%,79*,2%,25*,-24%,12%
Clc1ccc(CSc2ncn(-c3ccccc3)n2)cc1,2%,-7,2%,31*,-28%,-18%
N#CC(=NCc1cccnc1)C1=C(O)c2ccccc2C1=O,0%,-12,-1%,2,3%,?
CCOc1ccc(CCNC(=O)CCc2c(C)nc3c(-c4ccccc4)c(C)nn3c2C)cc1OCC,3%,.,.,.,.,.
CCCc1nc2ccc(NC(C)=O)cc2c(=O)n1Cc1ccc(Cl)cc1,2%,90*,5%,43*,-1%,-2%
COc1cc(NC(=O)CN2c3ccccc3S(=O)(=O)c3ccccc32)cc(OC)c1,0%,.,.,.,.,.
O=C(Oc1ccccc1/C=C\C(=O)c1cc2ccccc2o1)c1ccccc1,-8%,90*,-3%,35*,-8%,-8%
CCc1ccc(NC(=O)NCc2cccnc2)cc1,-4%,10,1%,27*,-7%,14%
Cc1ccsc1C1NC(=O)c2c(sc3c2CCCC3)N1 (centres undefined),-14%,+,-3%,28*,?,-22%
C=C(CC1([C@@H](NP(=O)(c2ccccc2)c2ccccc2)[C@H]2C[C@@H]2CCCC)CC1)c1cccc(OC)c1,.,.,.,.,.,-2%
CCc1ccccc1Nc1ccc(C(=O)O)cc1N,-3%,69*,-15%,37*,-1%,1%
C/C(=N\Nc1ncc(Br)cn1)c1cccc([N+](=O)[O-])c1,1%,90,1%,26*,-11%,-23%
CCOc1ccc(OCCSc2nc(C)cc(=O)[nH]2)cc1,?,124*,2%,30*,-24%,-1%
COc1cc(/C=C/C(=O)NC2CCCCC2)cc(OC)c1OC,4%,-5,0%,1,17%,7%
COc1cc(OC)cc(C(=O)NCCc2csc(-c3ccc(C(F)(F)F)cc3)n2)c1,1%,.,.,.,.,.
Cc1ccc(C)c(C(=O)c2c(N)c(-c3nc(-c4ccc5c(c4)OCO5)cs3)c3ccccn23)c1,2%,.,.,.,.,.
Cc1nc2cc3ccccc3cc2c(=O)[nH]1,-12%,46*,?,31*,-3%,?
Cc1cc(C(=O)COc2ccc(C#N)cc2)c(C)n1C1CC1,4%,.,.,.,-7%,.
COc1ccc(-c2nc(CCl)cs2)cc1OC,-7%,45*,-2%,29*,-17%,-25%
COc1ccc(-c2[nH]ncc2/C=N\NC(=O)c2ccc(Br)o2)cc1OC,1%,34*,4%,19*,4%,.
CCC(=O)N1CCc2cc(S(=O)(=O)NC(Cc3ccccc3)C(=O)Nc3cccc(OC)c3)ccc21 (centres undefined),1%,.,.,.,.,.
CC(=O)c1ccc(NC(=O)Cn2c(=O)n(Cc3ccco3)c(=O)c3sc4ccccc4c32)cc1,-5%,.,.,.,.,.
COc1ccc(/C=C2\C(=O)NC(=S)N2C(=O)c2ccc(C)cc2)cc1,-23%,59*,-2%,35*,-2%,2%
SMILES,TbPYK inhibitor,Shiga inhibitor,LmPK inh,Cycloheximide cs,RE007 growth inh,FBPA Giardia inh
COc1ccc(-c2noc(Cc3ccccc3OC)n2)cc1,-3%,44,2%,23,-16%,1%
CN(C)CCCOc1ccc(Cl)cc1Br,-3%,-9,-5%,-2,-12%,?
O=[N+]([O-])c1cc(S(=O)(=O)N2CCCCC2)ccc1NCCN1CCOCC1,1%,3,20%,-4,5%,7%
C#CCCCCCCCCCCCC(=O)CC(O)COC(C)=O (centres undefined),.,.,.,.,.,-4%
COc1ccc(/C=N/NC(=S)N[C@H]2CC3CCC2C3)cc1 (some centres undefined),-6%,18,3%,13*,-5%,-3%
CC1(C)Cc2nc3sc4c(=O)[nH]cnc4c3cc2CS1,-2%,15,-11%,10*,8%,4%
